Data as given in PubChem BioAssay.
Values without a mark were called inactive. The source made the active and inactive calls. Cut-off read from the data, not from the text of the source: active = fold change permeability below about 0.7 or above about 1.3; inactive = in between.

Experiment: compounds altering in vitro BBB leakiness – cell-based, FITC-avidin fluorescence, HTS, primary screen (AID 1963498); note: test concentration not given here
Conditions: brain endothelial barrier, actives lie on both sides
With `O=c1[nH]ccc2c(O)cccc12` the fold change permeability was 2.2 (active). With `OC[C@H]1O[C@H]([S-])[C@H](O)[C@@H](O)[C@@H]1O.[Au+]` the fold change permeability was 1.5 (active). With `C[N+](C)(C)CCOC(N)=O` the fold change permeability was 0.9. In the case of `N=C(N)SCCN`, the fold change permeability is reported as 1.1. In the case of `Nc1nc(OCc2cc(Br)cs2)c2[nH]cnc2n1`, the fold change permeability is reported as 1.5 (active). With `C[C@H](NCCc1ccc(O)cc1)[C@H](O)c1ccc(O)cc1` the fold change permeability was 0.7 (active). With `CO[C@H]1O[C@@H]2O[C@@]3(C)CC[C@H]4[C@H](C)CC[C@@H]([C@H]1C)[C@@]24OO3` the fold change permeability was 0.8. Compound `O=C(O)C1=CCNCC1` has a fold change permeability of 1. For `Cc1c(C(C)C)c(=O)n(-c2ccc(S(=O)(=O)NCCOc3ccccc3)cc2)n1C`, the fold change permeability was 1.3 (active). For `Cn1cc(C(F)(F)F)nc1-c1ccc(OCC(O)CNCCOc2ccc(O)c(C(N)=O)c2)cc1` (centres undefined), the fold change permeability was 1.3 (active). With `CC1(C)CO[C@@H](CC(=O)O)CN1` the fold change permeability was 1.2. Work on `NC(=O)C(c1ccccc1)(c1ccccc1)[C@@H]1CCN(CCc2ccc3c(c2)CCO3)C1` yielded a fold change permeability of 0.8. With `NCCCCN=C(N)N` the fold change permeability was 1.3 (active). For `Cc1nc(N=Nc2ccc(C(=O)O)cc2)c(COP(=O)(O)O)c(C=O)c1O`, the fold change permeability was 0.7 (active). With `c1ccc(Cn2c(NCc3ccco3)nc3ccccc32)cc1` the fold change permeability was 1.6 (active). For `COc1ccc(-c2ccc(N)[n+](CCCC(=O)O)n2)cc1`, the fold change permeability was 0.8. For `Nc1nc2ccc(Cl)cc2c2nc(-c3ccco3)nn12`, the fold change permeability was 1.3 (active). `COc1ccc2c(c1)c(CC(=O)O)c(C)n2Cc1ccc(Cl)cc1` showed a fold change permeability of 1. With `CCCOc1ccccc1-c1nc2n[nH]nc2c(=O)[nH]1` the fold change permeability was 1.9 (active). With `Cc1nc2c([nH]1)c(=O)n(C)c(=O)n2Cc1ccco1` the fold change permeability was 0.7 (active). For `N[C@@H](CS(=O)O)C(=O)O`, the fold change permeability was 1. With `Oc1cc2c(cc1O)C(c1ccccc1)CNCC2` (centres undefined) the fold change permeability was 0.7 (active). In the case of `O=C(OC1C[C@@H]2CC3C[C@H](C1)N2CC3=O)c1c[nH]c2ccccc12` (some centres undefined), the fold change permeability is reported as 0.8. Compound `O=C(CCCN1CCC(O)(c2ccc(Cl)cc2)CC1)c1ccc(F)cc1` has a fold change permeability of 1.2. In the case of `O=c1oc(Cl)c(Cl)c2ccccc12`, the fold change permeability is reported as 1.4 (active). `CCCC(C(=O)OCCN(CC)CC)(c1ccccc1)c1ccccc1` gave a fold change permeability of 1.2. For `Oc1ccc(-c2nc(-c3ccc(F)cc3)c(-c3ccncc3)[nH]2)cc1`, the fold change permeability was 1.1. Compound `CNCCCC12CCC(c3ccccc31)c1ccccc12` has a fold change permeability of 0.9. In the case of `CC(C)NCC(O)c1ccc(O)c(O)c1` (centres undefined), the fold change permeability is reported as 1.4 (active). For `Cc1cc(NC2CCCCC2)nc(-n2nc(C)cc2C)n1`, the fold change permeability was 1.3 (active). `COc1cc2nc(N3CCN(C(=O)c4ccco4)CC3)nc(N)c2cc1OC` showed a fold change permeability of 1. `COc1cccc(OC)c1-c1cc(C(=O)NC2(C(=O)O)C3CC4CC(C3)CC2C4)nn1-c1ccc(C(=O)N(C)CCCN(C)C)cc1C(C)C` (centres undefined) showed a fold change permeability of 0.9. For `CCCC[C@@]1(C2CCCC2)Cc2cc(OCC(=O)O)c(Cl)c(Cl)c2C1=O`, the fold change permeability was 1.6 (active). `NC(=O)c1cc[n+](CC2=C(C(=O)O)N3C(=O)[C@@H](NC(=O)[C@@H](c4ccccc4)S(=O)(=O)[O-])[C@H]3SC2)cc1` gave a fold change permeability of 0.8. With `C=C[C@@]1(C)CC(=O)[C@]2(O)[C@@]3(C)[C@@H](O)CCC(C)(C)[C@@H]3[C@H](O)[C@H](OC(C)=O)[C@@]2(C)O1` the fold change permeability was 0.8. `CCCNC(C)C(=O)Nc1ccccc1C` (centres undefined) showed a fold change permeability of 1. With `O=C(NCCc1nccs1)c1cnc2c(SSc3cccc4cc(C(=O)NCCc5nccs5)cnc34)cccc2c1` the fold change permeability was 0.7 (active). `N[C@H](CO)C(=O)O` gave a fold change permeability of 0.8. Work on `COc1ccc(-c2csc(NC(=O)[C@H]3CCCCN3S(=O)(=O)c3ccc(C)cc3)n2)cc1` yielded a fold change permeability of 0.9.
